Source: PubChem BioAssay
CHX counter: affects cycloheximide protein synthesis inhibition readout, counter-screen; cell reporter, cycloheximide protein synthesis inhibition counterscreen; max response, %; actives 12% (n = 300,000); in the data active = max response mostly above about 13%, no sharp cut-off; inactive = mostly below about 14%; also: read at 38.3 µM for the half of the compounds with a filed dose; 0% is about no effect
NS1 function inh: inhibitors of influenza NS1 protein function. Potency, µM (doses to about 46.1 µM), without a hit: at the highest dose activity, positive = more growth. AID 2326. actives 0.4% (n = 270,000); calls by dose curve; also: potency is read from the fitted curve at half-maximal effect; actives are rising curves; nearly all actives have a fitted effect of over 50% in size
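A cell-based growth assay was used: compounds that relieve NS1-induced slow growth of budding yeast raise OD600. Assay medium was yeast nitrogen base with ammonium sulphate and -URA supplement, pH 6.0, with 2% galactose.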
Shiga inhibitor: Shiga toxin inhibition | Vero cells, Shiga toxin protein synthesis inhibition reporter | actives 9.2% (n = 290,000) | inhibition, % at 38.7 µM; in the data active = inhibition mostly above about 28%, no sharp cut-off; inactive = mostly below about 43%; also: 0% is about no effect
Pf growth 96h: P. falciparum growth inhibition at 96 hours | Potency, µM (top dose mostly 28.7 µM), inactives show at the highest dose activity change, negative = inhibition, actives largely listed as inhibitors | AID 504834 | P. falciparum luciferase reporter growth, 96 h | actives 6.9% (n = 320,000); also: potency is read from the fitted curve at half-maximal effect; % is scaled to controls: 0 for no effect and ±100 for the full control effect
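Cell-based qHTS: luciferase-tagged P. falciparum in erythrocytes (2% hematocrit, 0.05% parasitemia final) incubated with compounds for 96 hours, 37 C, 5% CO2; luciferase detection reagent then added and luminescence measured.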
SARS PLP yeast: SARS-CoV PLP inhibition in yeast; S. cerevisiae expressing SARS-CoV PLpro, growth rescue; Potency, µM (top dose mostly 32.9 µM), for the others: at the highest dose activity, positive = growth rescue, usual class: activators; actives 0.19% (n = 330,000); AID 485353; calls by dose curve; also: potency is read from the fitted curve at half-maximal effect; 0% is about no effect; nearly all actives have a fitted effect of over 55% in size
Pf growth 48h: P. falciparum growth inhibition at 48 hours (one generation); Potency, µM (titrated, usually from 28.7 µM), without a hit: at the highest dose activity change, negative = inhibition, hits mostly inhibitors; AID 504832; P. falciparum luciferase growth in erythrocytes, 48 h; actives 5.9% (n = 310,000); also: potency is read from the fitted curve at half-maximal effect; % is scaled to controls: 0 for no effect and ±100 for the full control effect
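Cell-based growth assay: transgenic P. falciparum expressing firefly luciferase, cultured in red cells within RPMI 1640 containing 0.5% w/v Albumax, 24 mM bicarbonate and gentamycin. A drop in luciferase activity indicates inhibition.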
* = called active by the depositor; ? = inconclusive; . = not tested or not shown; [ ] = another dose, or the depositor's remark. The list is not random: actives were taken first. Their share in the collection is about 21%. Unless noted, calls follow the shape of the dose curve; as a rule, active = well fitted inhibition curve with a large enough effect; inconclusive = small, poorly fitted or top-dose-only effect, or another doubt; inactive = no such curve, though single readings can be large or run the other way.

SMILES	CHX counter	NS1 function inh	Shiga inhibitor	Pf growth 96h	SARS PLP yeast	Pf growth 48h
OCCCNc1ncnc2c1cnn2-c1ccc(Cl)cc1	52*	3%	75*	2%	-3%	-19%[0.00184 µM]
CN(C)S(=O)(=O)c1ccc(C(=O)Nc2ccccn2)cc1	22*	0%	57	281%	-5%	103%
Cc1nn(Cc2ccc(F)cc2)c(Cl)c1/C=N/NC(=O)c1ccccc1	18*	-4%	39	?	0%	?
CC(C)Cn1c(CN2CCN(C(=O)c3ccco3)CC2)nc2c1c(=O)n(C)c(=O)n2C	-1	.	-20	69%	-3%	4%
O=C1C(=O)N(c2nccs2)C(c2ccccc2)/C1=C(\O)c1ccc2c(c1)OCCO2 (stereo unspecified)	15	17%	22	-29%	-3%	-16%
CN(C)c1nc(C=C(C#N)C#N)c(Cl)n1-c1ccc(F)cc1	24*	.	6	?	-8%	?
CCCn1nnnc1NCc1cccc(OC)c1	-3	26%	23	-17%	1%	23%
COc1cccc(OC)c1Nc1nc(C)nc2c1nnn2Cc1ccccc1Cl	-1	3%	3	-1%	-2%	?
CN(CC(=O)NC(=O)NC1CCCCC1)CC(=O)Nc1ccc(Cl)cc1	.	.	.	4.1µM*	-8%	?
Cc1cc(/C=N/NC(=O)c2nn(C)cc2Cl)c(C)n1-c1cccc(Br)c1	18*	4%	20	?	-3%	?
COc1ccccc1CNC(=O)CN(C)S(=O)(=O)c1ccc2c(c1)c(=O)n(C)c(=O)n2C	-4	-2%	-3	37%	1%	-16%
CCCCCCCCNC1=CC(=O)CC(C)(C)C1	2	-10%	28	?	-1%	?
O=C(NCCCc1nc2ccccc2[nH]1)c1cccs1	3	.	7	12%	1%	-9%[5.75 µM]
Cc1ccc(CSc2nnc(-c3cccc4ccccc34)o2)cc1	.	.	.	.	-4%	.
Cc1ccc(S(=O)(=O)N2CCOCC2)cc1C(=O)NCc1cccnc1	-2	1%	11	.	2%	12%
Cc1ccc(-n2ncc3c(=O)n(CC(N)=O)cnc32)cc1C	7	16%	17	?	4%	28%
O=C(Nc1ccc(S(=O)(=O)Nc2ncccn2)cc1)c1ccccc1	-4	20%	17	1.2µM*	-12%	0%
CCOc1ccc(CCNC(=O)COC(=O)c2ccc[nH]c2=O)cc1OCC	.	.	.	.	1%	.
Cc1sc(NC(=O)c2cccs2)nc1-c1ccccc1	34*	-9%	97	-21%	-19%	39%
COC(=O)c1ccc(NC(=O)CCN2CCN(Cc3ccccc3)CC2)cc1	-3	-2%	-4	-27%	-2%	13µM*
CCOC(=O)c1c(-c2ccccc2)n(C)c2ccc(O)cc12	-3	-1%	-8	?	-1%	.
Cc1ccc(-c2cc(C(=O)Nc3cnn(C45CC6CC(CC(C6)C4)C5)c3)no2)cc1	-5	4%	-8	-7%	4%	?
COC(=O)c1ccc(NC(=S)NC2CC3CCC2C3)cc1 (stereo unspecified)	41*	-47%	104*	5%	6%	19%
Cc1ccn2cc(-c3cccc(NC(=O)c4ccccc4)c3)nc2c1	60*	-9%	44*	66%	3%	32%
COc1cccc(OCc2cc(C(=O)NCCc3cccc(C)n3)no2)c1	11	-15%	9	?	-2%	2%
Brc1ccccc1OCCCn1cnc2ccccc21	35*	-57%	52	84%	0%	.
O=C(OCN1C(=O)c2ccccc2C1=O)c1cccc(S(=O)(=O)N2CCOCC2)c1	-4	5%	-25	-21%	-1%	13%
COc1cccc(OC)c1C(=O)Nc1ccc(C(=O)c2ccncc2)cc1	.	.	.	49%	3%	42%
